# PubChem BioAssay (NCATS)
# Records with an inconclusive call do not appear. Calls of active or inactive are those of the source. Calls follow the shape of the dose curve; as a rule, active = well fitted cell-killing curve with a large enough effect; inconclusive = small, poorly fitted or top-dose-only effect; inactive = flat fitted curve, though single readings scatter.
# Assay: Cell Viability - LYMP2-006 (AID 978); also: nearly all actives have a fitted effect of over 60% in size
# Settings: LYMP2-006 lymphoblastoid cell viability, qHTS; series mostly up to 92.2 µM; activity change, negative = cytotoxicity: at the top concentration
# Text: NIH Chemical Genomics Center [NCGC]
# NIH Molecular Libraries Screening Centers Network [MLSCN]
# National Institutes of Environmental Health Sciences [NIEHS]
# National Toxicology Program [NTP]
# We have developed a 1536-well cell-based assay for quantitative high throughput screening (qHTS) against a number of cell lines to determine in vitro cytotoxicity of small molecules. This particular assay uses a human lymphoblastoid cell line (LYMP2-006) purchased from Coriell Institute for Medical Research.
# NCGC Assay Protocol Summary:
# The CellTiter-Glo luminescent cell viability assay (Promega) is a homogeneous method to measure the number of viable cells in culture. The end point readout of this assay is based on quantitation of intracellular ATP, an indicator of metabolic activity, using the luciferase reaction. Luciferase catalyzes the oxidation of beetle Luciferin to oxyluciferin and light in the presence of ATP. The luminescent signal is proportional to amount of ATP present.
# Using the CellTiter-Glo luminescent cell viability assay, the amount of cellular ATP was measured in the lymphoblastoid cell line with complete culture medium following compound treatment for 24 hours. The assay was performed in opaque white Kalypsys 1536-well plates. In the screen, tetraoctylammonium bromide was used as positive control. Library compounds were measured for their ability to cause acute toxicity in the cell line, as reflected by a decrease in intracellular ATP levels, in a concentration-dependent manner. […] AC50 values were determined from concentration-response data modeled with the standard Hill equation.
# qHTS protocol for CellTiter Glo lymphoblastoid cellular assay
# [Step] [Parameter] [Value] [Description]
# 1. Reagent; 5 uL; 2500 lymphoblastoid cells/well
# 2. Time; 5 hr; 37 C incubation
# 4. Controls; 23 nL; Tetraoctylammonium bromide 6.4pM to 92 uM
# 5. Time; 24 hr; 37 C incubation
# 6. Reagent; 5 uL; CellTiter Glo reagent
# 7. Time; 30 min; Room Temperature
# 8. Detection; Luminescence; Viewlux plate reader
# Keywords: cell viability, cytotoxicity, lymphoblastoid cell line, luminescence, NTPHTS, NTPHTS_NCGC, NIEHS, DSSTox, MLSMR, MLSCN, NIH Roadmap, qHTS, NCGC
# % is scaled to controls: 0 for no effect and ±100 for the full control effect; potency is read from the fitted curve at half-maximal effect.
Compound,"activity change, negative = cytotoxicity",Potency
CCCCCCCCCCCCCC(=O)O,-3.63% (inactive),
CCCCC(CC)CN (stereo not given),,inactive
COc1ccc2nc(N)sc2c1,6.52% (inactive),
S=C1NC=NC2N=CNC12 (stereo not given),-22.9% (inactive),
c1ccc2scnc2c1,-5.73% (inactive),
ClCCCl,1.39% (inactive),
COC(=O)CCCCC(=O)OC,7.56% (inactive),
O=C(O)CC(C(=O)O)C(CC(=O)O)C(=O)O (stereo not given),-5.24% (inactive),
c1ccccc1,,inactive
CCCN(CCC)C(=O)SCC,2.26% (inactive),
COC(=O)c1ccc(C)cc1,-4.89% (inactive),
C=Cc1ccccc1Cl,-1.21% (inactive),
C=CCc1ccc(OC)c(OC)c1,-7.18% (inactive),
Nc1ccc(Cl)cc1Cl,-2.42% (inactive),
Cc1ccc([N+](=O)[O-])c(C)c1,-1.27% (inactive),
C/C=C\c1ccc(OC)cc1,-6.29% (inactive),
CC12CCC(CC1=O)C2(C)C (stereo not given),20.1% (inactive),
COc1c2ccoc2cc2oc(=O)ccc12,-1.94% (inactive),
O=C(O)c1ccccc1C(c1ccc(O)cc1)c1ccc(O)cc1,0.488% (inactive),
CN(C)CCCCCCN(C)C,-3.12% (inactive),

Compound,"activity change, negative = cytotoxicity",Potency
CCO,-7.21% (inactive),
C1OCOCO1,-12.9% (inactive),
CC1(C)CC(N=C=O)CC(C)(CN=C=O)C1 (stereo not given),-7.95% (inactive),
COCC(=O)O,-0.963% (inactive),
CC1=CC(C)(C)Nc2ccccc21,,inactive
O=C(O)c1ccccc1,-6.52% (inactive),
C=CC(=O)OCCOCCOCCOCCOC(=O)C=C,,25.1 µM (active)
O[C@@H]([C@H](O)[C@@H](O)CBr)[C@@H](O)CBr,-15.2% (inactive),
O=[N+]([O-])c1cccc(Cl)c1Cl,2.27% (inactive),
O=C(O)c1ccc(O)cc1O,,inactive
Nc1ccc(S(=O)(=O)O)cc1,4.2% (inactive),
Cc1ccccc1C,,inactive
CC1=C2[C@H](/C=C(\C)C(=O)O)CC[C@@H](C)[C@H]2CC1,-8.17% (inactive),
c1ccc2c(c1)[nH]c1ccccc12,-12% (inactive),
CN(C)C=O,,inactive
O=C1CCc2ccccc2O1,-2.98% (inactive),
CCCCCCCCO,-17.3% (inactive),
Cc1ccc(N)c([N+](=O)[O-])c1,0.766% (inactive),
Cc1c(N=C=O)cccc1N=C=O,-10.5% (inactive),
C[C@H](CCC(=O)O)[C@H]1CC[C@H]2[C@@H]3CC[C@@H]4C[C@H](O)CC[C@]4(C)[C@H]3CC[C@]12C,8.18% (inactive),
